# Reference: ChEMBL document CHEMBL3988442, “University of Dundee, Small-Polar-MMV Screening Library” (2021)
# About 13,000 (27%) of roughly 48,000 compounds showed an effect of 50% or more. Some of the results follow.
# Test system: Wolbachia pipientis
# Test: Anti-Wolbachia Cell-Based Screen
# Type: functional
# Parameters: scale not given: in the data most compounds retested in dose-response had high values
# Conditions: 5 µM
row,SMILES,Percent Effect [%]
1,CN(C)C(=O)COCc1ncn2c1CN(c1ncc(F)cn1)CCC2,5.015
2,CCCn1cc(CN2CCC(c3[nH]ncc3S(C)(=O)=O)C2)cn1 (stereo not given),113
3,CCc1nc2n(n1)CC(NCc1noc(-c3ccc(C)cc3)n1)CC2 (stereo not given),89.35
4,COc1cc(NCCNC(=O)c2ccc3[nH]ccc3c2)cc(OC)c1,-37.35
5,Cc1cc(C(F)(F)F)nn1C(C)C(=O)Nc1ccncc1 (stereo not given),11.57
6,O=C(NCCNS(=O)(=O)C1CCCCC1)c1ccccc1,130.7
7,CN1CCOC(CNCc2coc(-c3cccs3)n2)C1 (stereo not given),12.46
8,COc1ccc(CN2C[C@@H](F)[C@@H](OCc3nc4ccccc4[nH]3)C2)cn1,-8.557
9,CC(=O)N1CCC(NS(=O)(=O)c2cccnc2)CC1,4.265
10,CCc1nc(N)sc1C(=O)N1CCC(c2cc(O)nc(C)n2)CC1,-4.912
11,Cc1cnn(CC2CN(Cc3nc(C)c(C)o3)CCO2)c1 (stereo not given),94.42
12,CNC(=O)COc1ccc(CNCc2ccc(F)cc2F)cc1,-7.839
13,CCn1ccc2ccnc(CC3CN(C(=O)c4cnco4)C3)c21,144.4
14,Cc1cc(C)nc(N2CCc3ccc(OC(F)F)cc3C2)n1,7.415
15,Cn1cc(C2CC(=O)NC23CCN(Cc2cccc(F)c2)CC3)cn1.O=C(O)C(F)(F)F (stereo not given),101.2
16,CC1CN(Cc2cccc(CNC3CCCC3)c2)CCO1 (stereo not given),2.611
17,CC(C)c1nc(C2CCCN(C(=O)c3ccnc(N(C)C)c3)C2)no1 (stereo not given),-3.864
18,CCc1cc(NCCNC(C)=O)nc(N2CCCC2)n1,3.61
19,CCc1nc(CSCc2csc(CS(C)(=O)=O)n2)cs1,115
20,Cc1cnn(CC2CCCN2Cc2nnc(C(C)C)o2)c1 (stereo not given),94.36
21,CC(C)(C)c1ccc2c(c1)CCN2C(=O)c1nc(=O)[nH][nH]1,2.994
22,CC(NCCN1CCC(N(C)C)CC1)c1ccc(F)cc1N(C)C (stereo not given),-1.854

row,SMILES,Percent Effect [%]
1,CN(CCNS(C)(=O)=O)C(=O)c1ccc(Cl)c(Cl)c1,2.263
2,Cn1cc(C2=NOC(C(=O)NC3(c4ccccc4)CCCC3)C2)cn1 (stereo not given),117.7
3,CCCn1nc(C(=O)NCc2nnc3n2CCC3)ccc1=O,10.17
4,Cc1c(C(=O)OCC2CC(=O)N(c3ccccc3)C2)cnn1C(C)C (stereo not given),4.999
5,Fc1cccc(CN2CCC(c3noc(-c4ccncc4)n3)CC2)c1F,205.5
6,CN(Cc1csc(-c2cccs2)n1)C(=O)CCn1ccc(=O)[nH]c1=O,-14.37
7,Cc1cn2cc(C(=O)NC3CCCN(c4ncccn4)C3)ccc2n1 (stereo not given),-3.56
8,CCOc1ccccc1Oc1ccc(CN)cn1,5.762
9,O=C(c1ccc(N2CCCC2)nn1)N1CCCc2cc(F)c(F)cc21,-2.029
10,O=C(Cc1ccon1)NC1CCCN(c2ccccc2F)C1=O (stereo not given),99.65
11,COc1ccccc1C(=O)N1CC(Cc2nccc3ccn(C)c23)C1,-2.36
12,CC(C)NC1CCc2c(ccc(=O)n2CC2CC2)C1.O=C(O)C(F)(F)F (stereo not given),-1.359
13,CCc1noc(CN(C)C(=O)C2COc3ccccc3C2)n1 (stereo not given),19.12
14,COC(=O)c1ccc2c(-c3ccnc(N[C@@H](C)CO)n3)c[nH]c2c1,96.47
15,COC(=O)N1CCCC(NC(=O)NCc2cccc(C)n2)C1 (stereo not given),-5.43
16,CCOC(C)C(=O)Nc1ccc2c(ccn2CC)c1 (stereo not given),-6.658
17,Cc1nn(C)cc1CCC(=O)N1CCCC(n2cncn2)C1 (stereo not given),-0.08809
18,Fc1cnc(N2CCCC3(CN(Cc4ccccc4)CCO3)C2)nc1.O=C(O)C(F)(F)F (stereo not given),8.099
19,COc1cc(NCCNC(=O)c2cscc2C)cc(OC)c1,-3.159
20,NC(=O)CN1CCCC(C(=O)N2CCC(Oc3ncccn3)CC2)C1 (stereo not given),-4.684
21,O=C(Nc1cc(F)ccc1OCC1CCCO1)c1ccoc1 (stereo not given),-0.8662
22,c1cc(-c2noc(CN3CCn4c(nnc4C4CC4)C3)n2)co1,-9.374

row,SMILES,Percent Effect [%]
1,CN(C)S(=O)(=O)N1CCCC(CCC(=O)Nc2ccc(Cl)cc2)C1 (stereo not given),1.788
2,c1ccc(CN2CCOC[C@H]2c2nc(-c3ccncc3)c[nH]2)nc1,-4.896
3,COCc1nc2cc(NCc3ccncc3)ccc2o1,5.074
4,Cn1cc(CN2CCC(c3cc(COc4ccc(Cl)cc4)[nH]n3)C2)cn1 (stereo not given),120.4
5,CCN1CC(C(=O)NCc2ccnc(-n3ccnc3C)c2)CC1=O (stereo not given),5.504
6,Cn1cc(C2CCCN2C(=O)CS(=O)(=O)C2CCCC2)cn1 (stereo not given),4.822
7,CC(C)(O)CN1CCN(C(=O)COCC2CC2)CC1,6.995
8,Cc1ccc(CN2C[C@H](N(C)Cc3cncnc3)[C@H]3OCCC[C@H]32)o1,-12.1
9,CCn1c(CNC(=O)Nc2nc(C)c(C)o2)nc2ccccc21,89.34
10,COc1ccc(S(=O)(=O)NC(=O)c2ccccc2F)cc1OC,-11
11,CC(=O)Nc1nc(C(=O)N2CCCC2Cn2cccn2)cs1 (stereo not given),136.5
12,CC(C)(N)CN1CCC(c2nnc(CN3CCCC3)n2C2CC2)CC1,-7.57
13,COc1ccc(C(=O)NCC(c2cccn2C)N2CCCC2)cc1OC (stereo not given),118.2
14,CN(C(=O)NCc1ccncc1)C1CCN(c2ccccc2)C1=O (stereo not given),-1.353
15,Cc1ncnc2c1CCN(CC(=O)N(C)C)CC2.O=C(O)C(F)(F)F,112
16,CCCS(=O)(=O)CC(=O)Nc1ccsc1,-10.7
17,Cc1noc([C@@]23CCO[C@@H]2CCN(C(=O)c2sccc2C)C3)n1,-13.91
18,CCS(=O)(=O)NCCNC(=O)c1cc(Cl)c2c(c1)OCCCO2,12.52
19,O=C(NCC1CC1)C1=NOC2(CCN(S(=O)(=O)c3cccs3)C2)C1 (stereo not given),6.398
20,Cc1noc(CN(C)C(=O)CCn2cnc3ccccc32)n1,-9.657
21,CN(C)S(=O)(=O)c1csc(C(=O)N2CCSCC2)c1,-1.993
